From PubChem BioAssay (NCATS) come the findings set out here.

Common to all, as to assay: qHTS profiling for inhibitors of Plasmodium falciparum proliferation (AID 504749); further: nearly all actives have a fitted effect of over 60% in size
Settings in all cases: P. falciparum in erythrocytes, SYBR Green DNA, 72 h; series mostly up to 28.7 µM

For one test, the system named is ATS95. An outline of the steps:
(§1)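 Readout was DNA-dye fluorescence from lysed cultures, ex 485/em 535 nm. Parasitized red cells had grown 72 h with compound; data scaled between 0.29 uM artemisinin and DMSO wells and corrected using vehicle-only plates.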

The next test deals with C2A. A digest of the protocol: as §1
For a further test, the system named is CP191. A digest of the protocol:
as §1

The subject of another test is CP192. An outline of the steps: as §1
For a further test, the system named is CP201. An outline of the steps:
as §1

The next test concerns CP203. A digest of the protocol: as §1
A further test has as its system CP211. An outline of the steps:
as §1

Another test deals with CP215. A digest of the protocol:
as §1

In a further test the test system is CP252. An outline of the steps:
as §1

A further test concerns CP256. An outline of the steps: as §1
The next test has as its system CP262. A digest of the protocol:
as §1

Another test has as its system CP265. A digest of the protocol:
as §1

The subject of the next test is CP185. An outline of the steps:
as §1

The subject of another test is CP194. A digest of the protocol: as §1
Another test has as its system CP217. A digest of the protocol:
as §1

Another test concerns CP237. A digest of the protocol: as §1
A further test deals with CP238. An outline of the steps:
as §1

Another test has as its system CP247. A digest of the protocol:
as §1

For a further test, the system named is CP250. An outline of the steps: as §1
For the next test, the system named is CP260. An outline of the steps:
as §1

Results filed as inconclusive are left out. Activity calls are given as the source filed them. The call rests on the fitted dose curve; in most records, active means well fitted inhibition curve with a large enough effect; inconclusive means small, poorly fitted or top-dose-only effect; inactive means flat fitted curve, though single readings scatter.
Potency means the concentration at half of the fitted maximal effect.

On to `Cc1cc(-c2ccc(N=Nc3c(S(=O)(=O)O)cc4cc(S(=O)(=O)O)cc(N)c4c3O)c(C)c2)ccc1N=Nc1c(S(=O)(=O)O)cc2cc(S(=O)(=O)O)cc(N)c2c1O`, for which the Potency entry in the test with ATS95, with C2A, in the test on CP191, in the test with CP192, in the test with CP201 and with CP203 was “inactive” each time. In addition, the Potency entry in the test with CP211, in the test with CP215, in the test with CP252, in the test with CP256, in the test with CP262 and in the test on CP265 was “inactive” in each case.

On to `COc1ccc(-c2noc(CC(=O)O)c2-c2ccc(OC)cc2)cc1`, for which the Potency result with ATS95, with C2A, in the test on CP185, in the test on CP191, in the test on CP192 and in the test on CP194 was “inactive” throughout. For the same molecule, the Potency result with CP201, with CP211, with CP215, in the test with CP217, in the test on CP237 and in the test with CP238 was “inactive” in each case. The Potency result in the test on CP247, in the test on CP250, with CP252, with CP256, with CP260 and in the test on CP262 was “inactive” each time. Moreover, the Potency entry in the test on CP265 is “inactive”.

Regarding `Cc1cc(C(=O)NCCc2ccc(S(=O)(=O)NC(=O)NN3CCCCCC3)cc2)no1`, the Potency entry in the test on ATS95, in the test on C2A, in the test with CP185, in the test on CP191, in the test with CP192 and with CP194 was “inactive” in each case. For the same molecule, the Potency entry in the test with CP201, with CP203, with CP215, in the test on CP217, with CP237 and in the test with CP238 was “inactive” in each case. Besides, the Potency result with CP247, in the test with CP250, in the test with CP252, in the test with CP256, with CP260 and with CP262 was “inactive” in each case. Besides, the Potency entry with CP265 is “inactive”.

Turning to `CCOC(=O)C1=C(COCCN)NC(C)=C(C(=O)OC)C1c1ccccc1Cl` (centres undefined), the Potency entry with ATS95, in the test with C2A, with CP185, in the test on CP191, in the test on CP192 and in the test on CP201 was “inactive” each time. In addition, the Potency entry with CP203, with CP211, with CP215, in the test with CP217, in the test with CP238 and in the test with CP247 was “inactive” in each case. Also, the Potency entry in the test on CP250, in the test on CP252, with CP256, in the test on CP260, with CP262 and in the test on CP265 was “inactive” each time.

With `O=C(Nc1ccc(O)cc1)c1ccccc1O`, the Potency result in the test on ATS95, in the test with C2A, in the test on CP185, with CP191, in the test on CP192 and in the test with CP194 was “inactive” each time. Further, the Potency entry in the test with CP201, in the test on CP211, with CP215, in the test on CP237, in the test with CP238 and with CP250 was “inactive” throughout. Besides, the Potency result in the test with CP252, in the test with CP260 and with CP262 was “inactive” each time.

With `O.O.O.O.O.O.O.O=S(=O)([O-])[O-].[Co+2]`, the Potency is 5.01 µM (active) in the test with ATS95; 12.6 µM (active) in the test on C2A; 12.6 µM (active) in the test on CP185; 8.91 µM (active) in the test with CP191; 7.57 µM (active) with CP194; 7.57 µM (active) in the test on CP201. Besides, the Potency with CP203 is 6.75 µM (active); in the test on CP211, 9.53 µM (active); with CP217, 11.2 µM (active); with CP238, 7.94 µM (active); in the test on CP247 it was 11.2 µM (active); with CP250, 11.2 µM (active). Further, the Potency is 11.2 µM (active) with CP252, 8.91 µM (active) in the test with CP256, 10 µM (active) in the test with CP260 and 11.2 µM (active) with CP265.

Consider `COc1ccc(/C=N/NC(=O)c2ccncc2)c(C(=O)O)c1OC`, for which the Potency result in the test with ATS95, in the test on C2A, in the test on CP185, in the test on CP191, in the test on CP192 and with CP194 was “inactive” each time. The Potency result in the test with CP203, in the test on CP211, with CP215, with CP217, in the test with CP237 and with CP238 was “inactive” each time. In addition, the Potency result with CP247, with CP250, in the test on CP252, with CP256, with CP260 and in the test on CP262 was “inactive” in each case. For the same molecule, in the test on CP265, the Potency result was “inactive”.

For the molecule `CCN(CC)CCCC(C)Nc1cc(/C=C/c2ccccc2Cl)nc2cc(Cl)ccc12` (centres undefined), the Potency was 2.51 µM (active) in the test on ATS95; 1.12 µM (active) in the test on C2A; 2.82 µM (active) in the test with CP185; 1.26 µM (active) in the test on CP191; 12 µM (active) with CP194; 4.78 µM (active) in the test on CP201. Moreover, the Potency was 10.7 µM (active) in the test with CP203; 15.1 µM (active) in the test on CP211; 13.5 µM (active) with CP215; 3.16 µM (active) with CP217; 1.78 µM (active) with CP237; 4.47 µM (active) with CP238. Also, the Potency is 3.55 µM (active) with CP247; 1.26 µM (active) with CP250; 3.55 µM (active) in the test on CP256; 2 µM (active) in the test with CP260; 2.82 µM (active) with CP265.

As for `COc1ccc2nc(NC(=O)Nc3ccccc3)sc2c1`, the Potency result in the test with ATS95, with C2A, in the test with CP185, with CP191, with CP192 and in the test on CP194 was “inactive” in each case. In addition, the Potency result with CP201, with CP217, in the test with CP237, in the test with CP238, in the test with CP250 and with CP252 was “inactive” each time. The Potency entry in the test with CP256, in the test on CP260, with CP262 and in the test on CP265 was “inactive” each time.

On to `O=P(O)(O)CP(=O)(O)O`, for which the Potency entry in the test with ATS95, in the test with C2A, with CP192, in the test on CP194, with CP201 and with CP203 was “inactive” each time. In addition, the Potency result with CP211, in the test with CP215, in the test with CP217, in the test with CP237, in the test on CP238 and in the test on CP247 was “inactive” in each case. Moreover, the Potency result in the test on CP250, in the test with CP252, in the test with CP256, with CP260 and in the test on CP262 was “inactive” each time.

Regarding `CC[C@H]1OC(=O)[C@H](C)[C@@H](O[C@H]2C[C@@](C)(OC)[C@@H](O)[C@H](C)O2)C(C)[C@@H](O[C@@H]2O[C@H](C)C[C@H](N(C)C)[C@@H]2O)[C@](C)(OC)C[C@@H](C)C(=O)[C@H](C)[C@@H](O)[C@]1(C)O` (some centres undefined), the Potency result in the test on ATS95, in the test on C2A, in the test with CP185, in the test on CP192, with CP201 and with CP203 was “inactive” each time. For the same molecule, the Potency result in the test with CP238, in the test with CP247, in the test with CP252 and with CP265 was “inactive” each time. Also, the Potency is 7.94 µM (active) in the test with CP237, 1.26 µM (active) in the test on CP256 and 5.62 µM (active) in the test with CP260.

On to `O=C(O)CCC/C=C\C[C@@H]1[C@@H](/C=C/[C@@H](O)COc2cccc(C(F)(F)F)c2)[C@H](O)C[C@@H]1O`, for which the Potency entry with ATS95, in the test with C2A, in the test on CP185, with CP191, in the test on CP194 and in the test on CP201 was “inactive” each time. For the same molecule, the Potency entry with CP203, with CP211, in the test with CP215, in the test on CP217, with CP237 and in the test on CP238 was “inactive” each time. The Potency entry in the test on CP247, in the test on CP250, in the test with CP252, in the test with CP256, in the test with CP260 and in the test with CP262 was “inactive” each time. Moreover, the Potency entry with CP265 was “inactive”.

With `CCOC(=O)c1c[nH]c2cc(OCC(C)C)c(OCC(C)C)cc2c1=O`, the Potency is 0.0891 µM (active) in the test with ATS95; 0.199 µM (active) with C2A; 0.1 µM (active) with CP185; 0.0501 µM (active) with CP191; 0.0536 µM (active) with CP211; 0.0708 µM (active) with CP217. Besides, the Potency was 0.0794 µM (active) in the test with CP237; 0.126 µM (active) with CP238; 0.0794 µM (active) in the test on CP247; 0.0794 µM (active) with CP250; 0.0891 µM (active) in the test with CP252; 0.0708 µM (active) in the test with CP256. For the same molecule, the Potency is 0.0708 µM (active) with CP260 and 0.0891 µM (active) with CP265.
